Data taken from ChEMBL document CHEMBL4513146, “CO-ADD screening of Karazin Kharkiv National University (Ukraine) compounds”.
Results with a measured potency or affinity are listed apart.

How the values were obtained:
[1] = test system: Klebsiella pneumoniae; settings: Concentration 32 ug.mL-1;; ASSAY_TEST Inhibition of Bacterial Growth; detection method Absorption (OD600); MEDIA CAMHB; plate type 384well; NBS; CORNING #3640; time 18 hr
[2] = test system: Candida albicans; settings: Concentration 32 ug.mL-1; ASSAY_TEST Inhibition of Fungal Growth; detection method Absorption (OD530)
[3] = test system: Cryptococcus neoformans; settings: Concentration 32 ug.mL-1; ASSAY_TEST Inhibition of Fungal Growth; detection method Resazurin; Absorption (OD600-OD570); plate type 384well; NBS; CORNING #3640

CCc1nnc2ccc(S(=O)(=O)N(Cc3ccc(OC)c(F)c3)c3ccccc3)cn12
Inhibition [1]: -3.43% | Inhibition [2]: -0.62% | Inhibition [3]: -5.32%

Cc1cc(C)cc(Nc2nc(C)cc3nn(CC(=O)Nc4ccc(C)c(F)c4)c(=O)n23)c1
Inhibition [1]: 19.17% | Inhibition [2]: 3.06% | Inhibition [3]: -10.1%

Cc1cccc(N(Cc2cccc(Cl)c2)S(=O)(=O)c2cccn3c(C)nnc23)c1
Inhibition [1]: 4.74% | Inhibition [2]: 3% | Inhibition [3]: -4.93%

Cc1cc(C)cc(N(Cc2ccccc2)S(=O)(=O)c2cccn3cnnc23)c1
Inhibition [1]: -6.91% | Inhibition [2]: 1.52% | Inhibition [3]: -4.73%

COc1ccc(NC(=O)CSc2nc3ccccc3n3cnnc23)cc1OC
Inhibition [1]: 13.64% | Inhibition [2]: 4.39% | Inhibition [3]: -35.7%

COc1cccc(-n2ccn3c(SCC(=O)c4ccc(C)cc4C)nnc3c2=O)c1
Inhibition [1]: 16.45% | Inhibition [2]: 4.51% | Inhibition [3]: -10.37%

CCc1ccccc1Sc1nccn2c(=O)n(CC(=O)Nc3c(C)cccc3C)nc12
Inhibition [1]: 10.25% | Inhibition [2]: 3.49% | Inhibition [3]: -15.72%

Cc1nc(-c2ccccn2)cc2nn(CC(=O)Nc3ccccc3C(F)(F)F)c(=O)n12
Inhibition [1]: 3.31% | Inhibition [2]: 0.65% | Inhibition [3]: -8.99%

Cc1ccc(-c2ccc3nn(CC(=O)Nc4ccc(C(C)C)cc4)c(=O)n3n2)cc1C
Inhibition [1]: 2.75% | Inhibition [2]: 3.46% | Inhibition [3]: -11.72%

O=C(Cn1nc2ccc(-c3ccc(Cl)cc3)nn2c1=O)N1CCN(c2ccc(F)cc2)CC1
Inhibition [1]: -0.53% | Inhibition [2]: 2.31% | Inhibition [3]: -8.76%

CCN(C(=O)Cn1nc2nc(Nc3ccc(F)cc3)ccn2c1=O)c1ccccc1
Inhibition [1]: 8.48% | Inhibition [2]: 1.18% | Inhibition [3]: -4.45%

COc1cccc(-n2ccn3c(SCC(=O)N4CCN(c5ccccc5F)CC4)nnc3c2=O)c1
Inhibition [1]: 17.26% | Inhibition [2]: 0.16% | Inhibition [3]: -10.18%

CCc1nnc2c(SCC(=O)Nc3ccc(C(C)=O)cc3)nc3ccccc3n12
Inhibition [1]: 9.87% | Inhibition [2]: 2.43% | Inhibition [3]: -19.53%

O=C(Cn1nc2ccc(-c3ccccc3)nn2c1=O)Nc1ccc(F)c(Cl)c1
Inhibition [1]: 7.19% | Inhibition [2]: 1.94% | Inhibition [3]: -6.93%

Cc1ccc(NC(=O)Cn2nc3c(Sc4ccccc4)nc4ccccc4n3c2=O)cc1C
Inhibition [1]: 0.03% | Inhibition [2]: 0.48% | Inhibition [3]: -2.74%

COc1cccc(Oc2nccn3c(=O)n(CC(=O)NCc4ccccc4Cl)nc23)c1
Inhibition [1]: 18.21% | Inhibition [2]: -2.46% | Inhibition [3]: -9.66%

CCc1cccc(NC(=O)CSc2nnc3c(=O)n(-c4ccccc4)ccn23)c1
Inhibition [1]: 3.17% | Inhibition [2]: 8.67% | Inhibition [3]: -15.51%

Cc1nnc2ccc(S(=O)(=O)N(Cc3cccc(Cl)c3)c3ccc(F)cc3)cn12
Inhibition [1]: 8% | Inhibition [2]: 2.21% | Inhibition [3]: -6.34%

CCOC(=O)c1ccc(NC(=O)Cn2nc3ccc(SC(C)(C)C)nn3c2=O)cc1
Inhibition [1]: 7.26% | Inhibition [2]: 5.28% | Inhibition [3]: -37.99%

Cc1cc(C)cc(Nc2nc(C)cc3nn(CC(=O)N(C)c4cccc(C)c4)c(=O)n23)c1
Inhibition [1]: 7.61% | Inhibition [2]: 2.11% | Inhibition [3]: -3.53%

CCCCOc1ccc(-c2cc3c4nnc(SCC(=O)N(CC)c5ccccc5)n4ccn3n2)cc1
Inhibition [1]: 16.4% | Inhibition [2]: 5.05% | Inhibition [3]: -16.28%

Cc1nnc2ccc(S(=O)(=O)N(Cc3cccc(F)c3)c3cccc(Cl)c3)cn12
Inhibition [1]: -2.92% | Inhibition [2]: -0.21% | Inhibition [3]: -11.05%

CCc1ccc(N(Cc2ccc(OC)cc2)S(=O)(=O)c2cccn3c(C)nnc23)cc1
Inhibition [1]: 6.54% | Inhibition [2]: 3.18% | Inhibition [3]: -10.92%

O=c1n(Cc2nc(-c3ccc(Cl)cc3)no2)nc2ccc(-c3ccccc3)nn12
Inhibition [1]: 13.55% | Inhibition [2]: 2.36% | Inhibition [3]: -20.52%

O=c1n(Cc2nc(-c3ccc(OC(F)(F)F)cc3)no2)nc2ccc(-c3ccccc3)nn12
Inhibition [1]: 8.49% | Inhibition [2]: 3.85% | Inhibition [3]: -17.12%

COc1ccc(C)cc1NC(=O)Cn1nc2cc(C)nc(Nc3ccc(F)cc3)n2c1=O
Inhibition [1]: 2.21% | Inhibition [2]: 2.84% | Inhibition [3]: -7.79%

COc1ccccc1Cn1c(=O)c2sccc2n2c(=O)n(CC(=O)c3ccc(C)cc3C)nc12
Inhibition [1]: 4.01% | Inhibition [2]: 8% | Inhibition [3]: -26.25%
